D3 antag = D3 dopamine receptor (human) antagonism. max response, negative = inhibition, %. D3R cells, DiscoveRx beta-arrestin luminescence, antagonist mode; hits give low values. 360,000 compounds, 2.5% hits. P35462; in the data active = max response below about -50%; inconclusive = no clear call, values can overlap the other calls; note: % is set by controls: 0 for no effect and ±100 for the full control effect
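Cells expressing the human receptor were seeded at 1500 cells/well, incubated overnight at 37 degrees C in 5% CO2, then exposed to library compounds with dopamine controls for 90 minutes at 37 degrees C before luminescent detection.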
D3 ag = activates the human D3 dopamine receptor; P35462; D3R DiscoveRx beta-arrestin cells, luminescence, 90 min; max activation, %; 410,000 compounds, 0.58% hits; AID 652048; in the data active = max activation above about 30%; note: 0% is about no effect
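Cells at 1500/well, incubated overnight, then treated with pinned compounds (dopamine as control) for 90 min at 37 degrees C. DiscoveRx reagent added for 30 - 60 minutes at room temperature; luminescence read.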
RGS4 inh = human RGS4 inhibition. Potency, µM (top dose mostly 114 µM), for inactives: at the top dose activity change, negative = inhibition, hits mostly inhibitors. 390,000 compounds, 0.039% hits. Transcreener GDP fluorescence polarization, RGS4-accelerated GTP hydrolysis. AID 504845; note: potency is the fitted concentration of half-maximal effect; % is set by controls: 0 for no effect and ±100 for the full control effect; nearly all actives have a fitted effect of over 75% in size
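MLSMR compounds (23 nl, pin-transferred) preincubated 10 min at room temperature with a 500nM (2x) first reagent, then RGS4 at 900nM (2x) plus Transcreener GDP mix added; fluorescence polarization (620/688 nm) read before and after 90 min at 30 °C.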
BRCA1 expr up = activators of BRCA1 expression; AID 624202; Potency, µM (top dose mostly 46.1 µM), inactives show at the top dose activation, hits mostly activators; MCF7-BRCA1-FFLuc reporter, luminescence, 48 h; response scale: scaled: vehicle 0%, 10 µM genistein 100%; 380,000 compounds, 1.1% hits; note: potency is the fitted concentration of half-maximal effect; nearly all actives have a fitted effect of over 80% in size
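First, MCF7-BRCA1-FFLuc cells (2000/well) attach for 2 h; next, compounds are pin-added and incubated 48 h at 37 °C; finally, luciferase reagent is added and luminescence read after 15 min.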
PTHR1 agonist = activates the human parathyroid hormone receptor PTHR1. Q03431. HEK293 GP2 PTHR1 cells, GloSensor cAMP luminescence, 1 h. Potency, µM (doses to about 115 µM), without a hit: at the highest dose activation, most hits filed as activators. 410,000 compounds, 0.075% hits. AID 743266; note: potency is the fitted concentration of half-maximal effect; nearly all actives have a fitted effect of over 55% in size
Target sequence (Q03431 whole entry, looked up): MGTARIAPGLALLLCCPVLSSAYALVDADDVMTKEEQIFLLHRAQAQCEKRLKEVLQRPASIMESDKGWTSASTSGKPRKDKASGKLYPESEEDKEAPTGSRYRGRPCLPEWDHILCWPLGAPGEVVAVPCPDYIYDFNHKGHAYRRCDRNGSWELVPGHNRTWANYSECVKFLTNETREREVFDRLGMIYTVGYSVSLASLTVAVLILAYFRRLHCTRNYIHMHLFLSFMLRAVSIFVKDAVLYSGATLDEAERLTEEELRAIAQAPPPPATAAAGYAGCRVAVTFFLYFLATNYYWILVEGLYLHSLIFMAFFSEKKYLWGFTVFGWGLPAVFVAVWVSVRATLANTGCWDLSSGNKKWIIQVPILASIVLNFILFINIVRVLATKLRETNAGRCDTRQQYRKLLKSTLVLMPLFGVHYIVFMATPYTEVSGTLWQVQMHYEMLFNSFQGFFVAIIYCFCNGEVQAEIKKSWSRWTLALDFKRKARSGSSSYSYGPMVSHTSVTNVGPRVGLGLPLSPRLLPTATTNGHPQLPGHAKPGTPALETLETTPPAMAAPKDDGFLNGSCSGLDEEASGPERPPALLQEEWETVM
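HEK-293-derived GP2 cells expressing PTHR1 and a GloSensor cAMP reporter, 3,000/well, plated overnight, given luciferin plus IBMX (each 0.5 mM as added) for 1 h at 37 °C, then compound for 1 h at 37 °C. Luminescence was read after 15 min at room temperature.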
B2AR arrestin = recruits beta-arrestin to the human beta2-adrenergic receptor; P07550; beta-arrestin recruitment to beta2AR, cell-based reporter; Potency, µM (titrated, usually from 46.1 µM), inactives show at the highest dose activation, usual class: activators; 330,000 compounds, 0.02% hits;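 note: potency is the fitted concentration of half-maximal effect; 0% = DMSO controls and full agonism = EC100 isoproterenol or metaproterenol; nearly all actives have a fitted effect of over 65% in size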
Active calls of the source: *; i = inactive; ? = inconclusive; / = no result given; [ ] = dose if it differs, or a comment. Compounds with a hit are over-represented: about 3.7% of the library has one in this group of screens. Unless noted, calls come from the whole dose curve; as a rule, active = well fitted curve in the direction sought with a large enough effect; inconclusive = small, poorly fitted or top-dose-only effect, or another doubt; inactive = no such curve, though single readings can be large; an effect the other way counts as inactive or inconclusive.

SMILES	D3 antag	D3 ag	RGS4 inh	BRCA1 expr up	PTHR1 agonist	B2AR arrestin
Brc1ccc(C2Nc3cccc4cccc(c34)N2)cc1	-63.3*	-12.2	?	-37.9%	i	/
NC(=O)CC[C@@H]1NC(=O)[C@@H]2CCCN2C(=O)c2cc([N+](=O)[O-])cc(I)c2NCCC[C@@H](C(N)=O)NC1=O	2.5	43.9*	-41.4%	-8.6%	i	-1.0%
CSc1ccc(CNC(=O)Cn2nc(N3CCN(c4ccccc4)CC3)ccc2=O)cc1	/	6.5	-16.3%	/	-35.5%	/
O=C(Cc1c[nH]c2ccccc12)NCc1ccc(Cl)cc1	0.0	2.3	5.0%	61.1%	i	0.0%
COc1ccc2oc(=O)c(C(=O)Nc3cccc(C)c3)cc2c1	38.3	-9.3	-6.0%	3.16µM*	-16.2%	-1.1%
Cc1nc2ccc(NS(=O)(=O)c3ccc(F)c(C)c3)cc2[nH]1	69.5	4.9	-0.9%	-3.6%	-2.3%	5.7%
C=CCSc1n[nH]c(-c2ccc(OCCC)cc2)n1	?	-9.8	-21.6%	3.55µM*	-33.8%[57.5 µM]	-0.9%
Nc1nc(-c2ccccc2)c(N=Nc2ccccc2Cl)s1	-59.4*	-7.9	-8.3%	-87.5%	-0.3%	-0.3%
CC(C)c1cc(C(=O)NNC(=S)NC2CCCCC2)cs1	-53.0*	-19.9	-1.0%	86.7%	-40.1%	0.0%
Cc1nn(-c2ccc(N3CCCCC3)nn2)c(C)c1CCC(=O)Nc1ccc(F)c(F)c1	-0.2	5.2	1.5%	2.24µM*	-76.0%	-0.7%
CC1Oc2ccccc2OC1C(=O)Nc1nccs1 (stereo not given)	9.6	12.9	-3.2%	-9.9%	i	-0.7%
CC(C)(CN1CCN(C(c2ccccc2)c2ccccc2)CC1)NS(=O)(=O)c1ccccc1	-52.6*	-36.5	13.8%	-45.9%	-16.1%	1.8%
C=CCSc1n[nH]c(-c2ccc(OCCCC)cc2)n1	13.5	0.6	-1.4%	7.94µM*	-35.9%	0.3%
CC(C(=O)N1CCc2ccccc21)N1CCc2ccccc2C1 (stereo not given)	-85.7*	-7.3	-20.4%	-15.6%	i	0.0%
CCOC(=O)C1CCC(CN(Cc2ccc(OC)cc2)S(=O)(=O)c2ccc(C)cc2)CC1 (stereo not given)	/	-13.0	15.9%	/	i	/
COC(=O)c1cc(OC)c(OC)c(OC)c1NC(=O)c1ccc(S(=O)(=O)N(C)C)cc1	-88.2*	-1.8	12.2%	-5.0%	9.8%[57.5 µM]	-0.3%
COc1ccc(COc2ccc3c(C)cc(=O)oc3c2)cc1	22.1	0.5	-4.1%	2.51µM*	-20.5%	-1.3%
Oc1ccc2ccccc2c1-c1sc(Nc2ccccc2)n[n+]1-c1ccc(F)cc1	-7.1	1.0	-14.0%	-17.3%	i	-1.1%
Cc1c(C2Nc3ccccc3NC3=C2C(=O)CC(C)(C)C3)cnn1C (stereo not given)	-70.8*	-3.4	-5.0%	0.4%	-8.8%[57.5 µM]	0.5%
C/C(=C\C(=O)c1ccccc1)Nc1ccc(O)cc1	?	-8.2	?	5.01µM*	-16.3%	6.5%
COc1ccc([N+](=O)[O-])c(S(=O)(=O)c2ccc(Cl)cc2)n1	-95.1*	-10.5	?	-101.1%	-29.9%	-0.8%
Cc1ccc(Nc2nc(CSc3nnnn3-c3ccccc3)cs2)cc1	0.7	2.2	1.8%[11.4 µM]	-32.1%	-10.5%	/
Cc1cccnc1C(NC(=O)C1CCN(Cc2ccc(Oc3ccccc3)cc2)CC1)c1ccccc1 (stereo not given)	-80.8*	-22.0	/	-67.2%	-20.6%	/
CN=c1sc(C(=O)Nc2cccc(Cl)c2)cc(=O)n1C	-51.3*	-8.2	?	-39.2%	i	-1.3%
COc1cccc2cc(C(=O)Nc3ccc(C)cc3)c(=O)oc12	/	8.9	-0.8%	/	i	/
SMILES	D3 antag	D3 ag	RGS4 inh	BRCA1 expr up	PTHR1 agonist	B2AR arrestin
CC(C)CCOc1ccc(C2N=C(N)Nc3nc4ccccc4n32)cc1 (stereo not given)	/	4.4	30.2%	/	-4.8%	/
Clc1ccc(CN2CCCCCC2)cc1	0.0	-11.0	10.9%	-8.4%	i	0.6%
COCCCNC(=O)CCC(=O)Nc1ccc2nc(N3CCOCC3)cc(C)c2c1	?	3.8	14.9%	86.3%	i	?
O=C(NCc1cccnc1)C(=O)NCC(c1ccco1)N1CCN(c2ccccc2F)CC1 (stereo not given)	21.9	50.6*	8.9%	-10.4%	-9.6%	-0.7%
Cc1ccc(OCCN2CCOCC2)cc1C	0.0	-12.7	19.8%	93.3%	1.4%	-0.2%
COC(=O)c1cc(OC)c(OC)cc1NC(=O)Cn1nnc(-c2ccccc2Cl)n1	6.4	51.9*	-7.4%	-82.3%	-15.7%[57.5 µM]	-0.5%
COc1ccc(CN2CCC3CC2c2cc(Cl)ccc23)cc1 (stereo not given)	-59.1*	-71.7	-25.0%	-24.5%	18.2%	/
CCCc1ccc(Oc2c(-c3ccc(O)c(C)c3O)n[nH]c2C)cc1	-80.8*	-0.3	-7.5%	-67.5%	-24.8%	0.4%
Cc1nc(-c2ccc(Cl)cc2)sc1C1(C)CC(c2ccccc2Br)=NO1 (stereo not given)	28.2	57.4*	11.2%	-8.0%	i	/
Nc1nc(=O)n(C2OC(CO)C(O)C2O)cc1F (stereo not given)	-78.4*	-17.1	/	-48.7%	-23.2%	/
COc1ccc(CCNC(=O)c2coc(=O)c(Br)c2)cc1	-11.5	1.0	17.5%	-59.7%	-29.2%	0.1%
CCOc1cccc(/C(O)=C2/C(=O)C(=O)N(Cc3cccnc3)C2c2ccco2)c1 (stereo not given)	-5.3	-1.3	35.6%	3.0%	-23.5%	-1.2%
CCc1ccccc1NC(=O)NC1CC2CCC(C1)N2Cc1cccs1 (stereo not given)	-54.3*	-29.7	7.8%	30.1%	i	-1.0%
Cc1cc(Br)ccc1NC(=O)COC(=O)c1ccccc1OCC(=O)N(C)C	/	/	/	7.2%	/	/
O=C(CCN1C(=O)c2ccccc2C1=O)N1CCOCC1	0.0	-5.2	-12.1%	0.0%	i	-0.5%
CCn1ncc(/C=N/N=C2\CCC3C4CCc5cc(O)ccc5C4CCC23C)c1C (stereo not given)	88.3	33.6*	-2.2%	-31.0%	-7.2%	-0.2%
Cc1ccc(S(=O)(=O)c2nc(-c3ccccc3Cl)oc2N2CCN(C)CC2)cc1	-54.7*	-17.1	-1.8%	-29.8%	i	-1.0%
COCCNC(=S)NC1CC2CCC(C1)N2Cc1ccccc1 (stereo not given)	?	-12.3	16.8%	-17.2%	-1.0%	-0.2%
CSCC(C)N1CCC(CO)(CCc2ccccc2)CC1 (stereo not given)	44.0	-5.5	-11.1%	-5.8%	i	-0.2%
CC1(OC(=O)C2CCCC2)C(=O)C=C2C=C(c3ccsc3)N(c3ccccc3)C=C2C1=O (stereo not given)	-0.5	4.8	-19.2%	-29.1%	-13.3%	0.3%
NC(=S)N/N=C/c1ccccc1OC(=O)/C=C/c1ccccc1	-7.1	-0.9	-31.9%	-15.6%	-9.9%	?

Source: PubChem BioAssay (National Center for Advancing Translational Sciences (NCATS))
